The values that follow come from PubChem BioAssay.

For some assays here: Results with a measured potency or affinity are listed apart. Active and inactive are the calls of the source.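 Rule for the calls, unless noted: active = fitted half-maximal concentration within 10 nM to 100 µM, steepness 0.5 to 2, significant signal drop, low assay interference; inactive = the rest.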

The target of one assay is GTPase HRas (Homo sapiens) (UniProt P01112). The assay can be described thus: inhibitors of GTP binding to wildtype Ras, dose response, biochemical, multiplex bead flow cytometry (AID 1335). To be noted: bead-based flow cytometry, Bodipy-GTP binding to GST-Ras; at 100 µM (top of the series) unless noted. (In general: In flow cytometry, cells or beads pass a laser one at a time.)
Sequence of GTPase HRas (Homo sapiens) (P01112 whole entry, looked up): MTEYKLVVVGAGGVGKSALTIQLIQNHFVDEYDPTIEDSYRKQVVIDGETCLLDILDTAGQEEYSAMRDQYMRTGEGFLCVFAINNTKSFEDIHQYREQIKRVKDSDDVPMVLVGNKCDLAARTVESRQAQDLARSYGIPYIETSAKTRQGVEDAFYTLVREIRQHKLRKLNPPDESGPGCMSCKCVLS
As for `COc1cc2[nH]c(=S)nc(NCc3cccs3)c2cc1OC`, the GTP binding, percent of control is 67.6%.
Same read-out and setting: the same measure for `Cc1nnc(N2CCOCC2)c2nn(-c3ccccc3)c(C)c12`: 71.2%.
Molecule `Cc1ccc(C(=O)c2ccccc2C(=O)O)cc1` gave a GTP binding, percent of control of 89.9%.
Same read-out and setting: the same measure for `COc1ccc(S(=O)(=O)N2CCCCC2)cc1NC(=O)c1ccc([N+](=O)[O-])o1`: 73.3%; for `CCOc1ccc2c(c1)c(N=NC(=N)N)c(O)n2C`: 70.3%; for `O=C(OC(C(=O)NCc1cccs1)c1ccccn1)c1cccs1` (stereo not given): 162%.
Still for that read-out and setting: the same measure for `CCN(CC)c1ccc(/C=C(/C#N)c2nc3ccc(C)cc3[nH]2)c(OC(C)C)c1`: 108%; for `O=C(Nc1nccs1)c1ccc(-c2cccc([N+](=O)[O-])c2)o1`: 72.4%; for `COc1ccc(-c2cc(C(F)(F)F)c3c(n2)sc2c(O)cc(=O)[nH]c23)c(OC)c1`: 76.3%.
The same measure, in the same setting: the result for `COc1cc(N2CCCC2)c(OC)cc1/C=c1/sc2nc3ccccc3n2c1=O` reads 82%; that for `COC(=O)c1ccccc1NC(=O)CSCC(=O)Nc1ccccc1OC`, 81.9%.
On to `O=C(O)c1cc([N+](=O)[O-])ccc1NCc1ccccc1Cl`, for which the GTP binding, percent of control is 112%.
Take `Cc1cc(NCc2ccccn2)n2c(nc3ccccc32)c1C#N`: the GTP binding, percent of control was 87.9%.
Same read-out and setting: the result for `COc1ccc(CC(C)N2CCN(Cc3ccccc3)CC2)c(OC)c1` (stereo not given) reads 85.3%.
The molecule `O=c1n(Cc2ccc(Cl)cc2)c2sc3c(c2c2ncnn12)CCCC3` registered a GTP binding, percent of control of 126%.
On to `NC(=O)c1cc2nc(-c3ccco3)cc(C(F)(F)F)n2n1`, for which the GTP binding, percent of control came to 40.3%.
The same measure, in the same setting: the same measure for `CCN(CC)c1ccc(/C=C/C(=O)c2ccc(Br)cc2)cc1`: 319%; for `COc1ccccc1OCCn1cc(C(=O)O)c2c(Cl)cccc21`: 191%.
The same measure, in the same setting: the same measure for `O=C(c1cccnc1SCCc1ccccc1)N1CCOCC1`: 101%; for `Cc1ccc(/C=N/NC(=O)C2CCN(Cc3ccc(F)cc3Cl)CC2)o1`: 82.7%.
For the molecule `COCCNC(=S)Nc1cc(OC)c(OC)cc1C#N`, the GTP binding, percent of control came to 74.7%.
`COc1ccc(/C=N/NC(=O)c2cccnc2)cc1Cn1nc([N+](=O)[O-])c(Br)c1C`: the GTP binding, percent of control was 67%.
`c1ccc(C2=Nn3c(nnc3-c3ccco3)SC2)cc1`: the GTP binding, percent of control worked out at 81.7%.
On to `C=CCN1C(=NC(=O)CCCC(=O)O)SC2CS(=O)(=O)CC21` (stereo not given), for which the GTP binding, percent of control is 85.7%.
Still for that read-out and setting: the result for `COc1cccc2cc(-c3ccnc(=S)[nH]3)oc12` reads 70.7%; that for `CCOc1c2ccc(C(=O)N[C@H](C)C3CCCCC3)cc2nn1CCOC`, 152%.
On to `O=C(NC1CC2CCCC(C1)N2C(=O)Nc1ccc(Cl)c(C(F)(F)F)c1)C1CC1` (stereo not given), for which the GTP binding, percent of control was found to be 162%.
With `CCC(C)NC(=O)CSc1nc2n[nH]c(C)c2c(=N)n1-c1ccc(OC)cc1` (stereo not given), the GTP binding, percent of control was 48.9%.
On the same count and under the same terms, the result for `O=[N+]([O-])c1cc2oc3c(c2c(C=NCc2ccccc2)c1O)CCCC3` reads 58.7%; that for `Cc1nnc(-n2ncc(C#N)c2N)c2nn(-c3cccc(Cl)c3)c(C)c12`, 76.8%.
In the case of `Cc1ccc(-c2ccc(/C=C(\C#N)C(=O)Nc3cc(C)nn3-c3ccccc3)o2)cc1`, the GTP binding, percent of control was 182%.
The same measure, in the same setting: the result for `Cn1c(=O)c2c(nc(N3CCc4ccccc4C3)n2C)n(C)c1=O` reads 76.9%; that for `Nc1c(S(=O)(=O)c2cccc(Cl)c2)c2nc3ccccc3nc2n1/N=C/c1ccc(O)c(O)c1`, 91.7%.
The molecule `CSc1ncccc1C(=O)OCC(=O)N1CCOCC1` had a GTP binding, percent of control of 160%.
Same read-out and setting: the result for `CCOc1cc(/C=N/NC(=O)c2cccs2)cc([N+](=O)[O-])c1O` reads 57.7%.
The same measure, in the same setting: the same measure for `O=c1c2ccccc2nc2c3ccccc3c(NCCO)nn12`: 65%.
On the same count and under the same terms, the same measure for `COc1cc([N+](=O)[O-])cc(/C=N/NC(=O)c2ccc(NC(=O)c3ccc(C)cc3)cc2)c1O`: 77.6%; for `O=c1c2ccccc2nc2c3ccccc3c(NCCN3CCOCC3)nn12`: 52.2%; for `O=c1c(/C=N/Nc2ccccc2)c(Sc2nnnn2-c2ccccc2)nc2ccccn12`: 114%.
As to `COc1cccc(Nc2ccccc2C(=O)O)c1`, the GTP binding, percent of control came out at 107%.

A further assay concerns Ras-related protein Rab-7a (dog), GTP binding. The assay can be described thus: Rab7 GTP binding inhibitors, potency, dose response, biochemical, wildtype, multiplex bead flow cytometry (AID 1336; call rule not given here). To be noted: bead-based flow cytometry, fluorescent GTP binding to Rab7; series mostly up to 100 µM; GTP binding, % of control: at the top concentration.
Consider `COc1cc2[nH]c(=S)nc(NCc3cccs3)c2cc1OC`, for which the “GTP binding, % of control” value is 70.6% (inactive).
Still for that read-out and setting: the same measure for `Cc1nnc(N2CCOCC2)c2nn(-c3ccccc3)c(C)c12`: 71.9% (inactive); for `Cc1ccc(C(=O)c2ccccc2C(=O)O)cc1`: 73.1% (inactive).
For the molecule `COc1ccc(S(=O)(=O)N2CCCCC2)cc1NC(=O)c1ccc([N+](=O)[O-])o1`, the “GTP binding, % of control” value is 83.3% (inactive).
For `CCOc1ccc2c(c1)c(N=NC(=N)N)c(O)n2C`, the “GTP binding, % of control” value is 79.2% (inactive).
Same read-out and setting: the same measure for `O=C(OC(C(=O)NCc1cccs1)c1ccccn1)c1cccs1` (stereo not given): 61.6% (inactive).
Still for that read-out and setting: the same measure for `CCN(CC)c1ccc(/C=C(/C#N)c2nc3ccc(C)cc3[nH]2)c(OC(C)C)c1`: 103% (inactive); for `O=C(Nc1nccs1)c1ccc(-c2cccc([N+](=O)[O-])c2)o1`: 75.5% (inactive); for `COc1ccc(-c2cc(C(F)(F)F)c3c(n2)sc2c(O)cc(=O)[nH]c23)c(OC)c1`: 88.6% (inactive).
With `COc1cc(N2CCCC2)c(OC)cc1/C=c1/sc2nc3ccccc3n2c1=O`, the “GTP binding, % of control” value is 73.4% (inactive).
`COC(=O)c1ccccc1NC(=O)CSCC(=O)Nc1ccccc1OC`: the “GTP binding, % of control” value was 69.9% (inactive).
On the same count and under the same terms, the same measure for `O=C(O)c1cc([N+](=O)[O-])ccc1NCc1ccccc1Cl`: 112% (inactive); for `Cc1cc(NCc2ccccn2)n2c(nc3ccccc32)c1C#N`: 89.2% (inactive).
`COc1ccc(CC(C)N2CCN(Cc3ccccc3)CC2)c(OC)c1` (stereo not given): the “GTP binding, % of control” value was 89.3% (inactive).
The same measure, in the same setting: the result for `O=c1n(Cc2ccc(Cl)cc2)c2sc3c(c2c2ncnn12)CCCC3` reads 49.7% (inactive).
Regarding `NC(=O)c1cc2nc(-c3ccco3)cc(C(F)(F)F)n2n1`, the “GTP binding, % of control” value was 60.2% (inactive).
With `CCN(CC)c1ccc(/C=C/C(=O)c2ccc(Br)cc2)cc1`, the “GTP binding, % of control” value was 329% (inactive).
Still for that read-out and setting: the result for `COc1ccccc1OCCn1cc(C(=O)O)c2c(Cl)cccc21` reads 73.3% (inactive); that for `O=C(c1cccnc1SCCc1ccccc1)N1CCOCC1`, 106% (inactive).
For the molecule `Cc1ccc(/C=N/NC(=O)C2CCN(Cc3ccc(F)cc3Cl)CC2)o1`, the “GTP binding, % of control” value is 77.8% (inactive).
`COCCNC(=S)Nc1cc(OC)c(OC)cc1C#N`: the “GTP binding, % of control” value is 86.5% (inactive).
`COc1ccc(/C=N/NC(=O)c2cccnc2)cc1Cn1nc([N+](=O)[O-])c(Br)c1C`: the “GTP binding, % of control” value was 82.1% (inactive).
Same read-out and setting: the same measure for `c1ccc(C2=Nn3c(nnc3-c3ccco3)SC2)cc1`: 82.9% (inactive).
For the molecule `C=CCN1C(=NC(=O)CCCC(=O)O)SC2CS(=O)(=O)CC21` (stereo not given), the “GTP binding, % of control” value was 78.6% (inactive).
On the same count and under the same terms, the same measure for `COc1cccc2cc(-c3ccnc(=S)[nH]3)oc12`: 86.7% (inactive); for `CCOc1c2ccc(C(=O)N[C@H](C)C3CCCCC3)cc2nn1CCOC`: 50.7% (inactive).
Consider `O=C(NC1CC2CCCC(C1)N2C(=O)Nc1ccc(Cl)c(C(F)(F)F)c1)C1CC1` (stereo not given), for which the “GTP binding, % of control” value is 53.8% (inactive).
Still for that read-out and setting: the same measure for `CCC(C)NC(=O)CSc1nc2n[nH]c(C)c2c(=N)n1-c1ccc(OC)cc1` (stereo not given): 68.1% (inactive); for `O=[N+]([O-])c1cc2oc3c(c2c(C=NCc2ccccc2)c1O)CCCC3`: 61.4% (inactive).
On the same count and under the same terms, the same measure for `Cc1nnc(-n2ncc(C#N)c2N)c2nn(-c3cccc(Cl)c3)c(C)c12`: 78.1% (inactive); for `Cc1ccc(-c2ccc(/C=C(\C#N)C(=O)Nc3cc(C)nn3-c3ccccc3)o2)cc1`: 224% (inactive); for `Cn1c(=O)c2c(nc(N3CCc4ccccc4C3)n2C)n(C)c1=O`: 80.5% (inactive).
`Nc1c(S(=O)(=O)c2cccc(Cl)c2)c2nc3ccccc3nc2n1/N=C/c1ccc(O)c(O)c1`: the “GTP binding, % of control” value was 57.3% (inactive).
On the same count and under the same terms, the same measure for `CSc1ncccc1C(=O)OCC(=O)N1CCOCC1`: 61.2% (inactive); for `CCOc1cc(/C=N/NC(=O)c2cccs2)cc([N+](=O)[O-])c1O`: 66.5% (inactive); for `O=c1c2ccccc2nc2c3ccccc3c(NCCO)nn12`: 84.2% (inactive).
Regarding `COc1cc([N+](=O)[O-])cc(/C=N/NC(=O)c2ccc(NC(=O)c3ccc(C)cc3)cc2)c1O`, the “GTP binding, % of control” value is 85.6% (inactive).
Same read-out and setting: the same measure for `O=c1c2ccccc2nc2c3ccccc3c(NCCN3CCOCC3)nn12`: 63.5% (inactive); for `O=c1c(/C=N/Nc2ccccc2)c(Sc2nnnn2-c2ccccc2)nc2ccccn12`: 123% (inactive); for `COc1cccc(Nc2ccccc2C(=O)O)c1`: 113% (inactive).
